From PubChem
CYP2C9 inh: blocks human cytochrome P450 2C9. P11712. CYP2C9 Supersomes, luciferin-H conversion, luminescence. inhibition, % at 5 µM. 20% of 96,000 active. AID 777;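 active = blocking of liver enzyme CYP2C9 beyond about 50% at 5 µM, limit read from the data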
Target sequence (P11712 whole entry, looked up): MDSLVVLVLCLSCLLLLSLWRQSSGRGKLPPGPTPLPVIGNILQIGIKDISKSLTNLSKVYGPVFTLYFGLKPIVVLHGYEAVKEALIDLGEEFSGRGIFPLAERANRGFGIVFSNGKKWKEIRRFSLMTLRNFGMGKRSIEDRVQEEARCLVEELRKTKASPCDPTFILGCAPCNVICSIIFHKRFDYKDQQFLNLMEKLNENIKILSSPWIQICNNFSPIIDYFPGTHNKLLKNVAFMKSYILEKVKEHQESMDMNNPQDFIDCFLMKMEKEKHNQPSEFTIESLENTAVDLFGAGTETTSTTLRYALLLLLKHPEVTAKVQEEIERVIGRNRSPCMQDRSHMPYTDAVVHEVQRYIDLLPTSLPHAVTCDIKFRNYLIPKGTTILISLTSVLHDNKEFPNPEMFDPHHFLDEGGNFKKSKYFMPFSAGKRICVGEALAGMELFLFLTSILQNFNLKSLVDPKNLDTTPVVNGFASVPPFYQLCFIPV
CYP2C9 act: increases human cytochrome P450 2C9 activity; recombinant CYP2C9, luciferin-H conversion, luminescence; stronger effect = higher value; factor 1 = untreated enzyme, 0 = blocked; activation factor at 5 µM; 1.4% of 96,000 active; AID 1024;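 active = activation factor of 2 or more for CYP2C9 at a 5 µM dose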;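 note: 0 = sulfaphenazole-blocked wells and 1 = vehicle-only wells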
CYP2C19 inh: inhibitors of human CYP2C19 | CYP2C19 Supersomes, luciferin-H EGE luminescence, 30 min | inhibition, % at 5 µM | 21% of 96,000 active;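 active = CYP2C19 inhibition above a set limit at 5 µM in the primary screen, cut at about 50% in these data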;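 note: plate controls were negative control wells for no effect and 2.5 mM tranylcypromine positive control for full effect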
CYP2C19 activ: cytochrome P450 2C19 (human) activation | 96,000 tested, under 10 active | recombinant CYP2C19, luciferin-H EGE luminescence; stronger effect = higher value; 0 = fully inhibited enzyme, 1 = untreated enzyme | AID 1025 | activation factor at 5 µM;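 active = activation factor of at least 2 at 5 µM in the primary screen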;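 note: 0 = wells with 2.5 mM tranylcypromine and 1 = vehicle-only wells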
PLAP act: human PLAP activation; AID 696; activation fold at 20 µM; P05187; 1.2% of 96,000 active; purified PLAP enzyme, luminescent substrate read-out; stronger effect = higher value; in the data active = activation fold above about 2
Active calls of the source: *. Hits are enriched below; roughly 31% of the tested compounds scored in any of these assays.

SMILES	CYP2C9 inh	CYP2C9 act	CYP2C19 inh	CYP2C19 activ	PLAP act
Cc1cc(C(=O)Nc2sc(C)c(-c3ccc(F)cc3)c2C(N)=O)no1	16.9	0.8	-2.1	1	1
COc1cc(S(=O)(=O)N2CCOCC2)ccc1NC(=O)c1cc2c(s1)CCC2	68.2*	0.3	46.4	0.5	1.6
CCC(=O)N(Cc1cc2cc(C)c(C)cc2[nH]c1=O)C1CCCCC1	69.2*	0.3	80.6*	0.2	1.6
Cc1noc(C)c1C(=O)OCC(=O)NCCC1=CCCCC1	42.2	0.6	70.1*	0.3	1.1
N#CCSc1nnc(COc2cccc3ccccc23)n1-c1ccccc1	95.9*	0	91.3*	0.1	1.5
CC(C)N(C(=O)CSc1nnnn1C1CCCC1)C(C)C	28.2	0.7	80.6*	0.2	1.1
O=C(Nc1ccc2c(c1)OCCO2)C1CCN(c2cnccn2)CC1	16.2	0.8	20.6	0.8	1.1
CCN=C(Nc1cccc(F)c1)SC1CC(=O)N(c2ccc(OC)cc2)C1=O (stereo not given)	58.6*	0.4	31.4	0.7	0.9
Cc1ccc(-c2noc(CCC(=O)NCCN3CCN(Cc4ccccc4)CC3)n2)cc1	62.0*	0.4	50.8*	0.5	1.7
O=C1CC(C(=O)N2CCOCC2)C2(CCCCC2)O1 (stereo not given)	-23.9	1.2	26.1	0.7	1.1
CC(=O)NCCC(=O)Nc1sc2c(c1-c1nc3ccccc3[nH]1)CCCC2	61.1*	0.4	36.5	0.6	1.6
Cc1ccc(SCC(=O)NCC(C)C)cc1	50.0*	0.5	74.8*	0.3	1
O=C(CN(Cc1ccco1)C(=O)CCC(=O)Nc1ccccn1)NCCc1ccccc1	57.9*	0.4	68.7*	0.3	1.7
CC(SC1CCCC1)C(=O)NC(C)(C#N)C(C)C (stereo not given)	5.8	0.9	16.4	0.8	1
CCOC(=O)CSc1nnc(CNc2cccc(Cl)c2)n1-c1ccccc1	27.2	0.7	56.0*	0.4	1.4
O=C(CSc1nnnn1C1CCCC1)Nc1cccc(NC(=O)c2ccco2)c1	82.8*	0.2	83.3*	0.2	0.9
O=C(O)c1cc2n(n1)C(C(F)(F)F)CC(c1ccco1)N2 (stereo not given)	62.2*	0.4	5.0	0.9	0.9
CCc1ccc2[nH]c(=O)c(CN(CCN(C)C)C(=O)Nc3ccccc3OC)cc2c1	11.6	0.9	16.2	0.8	1.5
Cc1ccc(C)c(C2=CSC3=NCCN23)c1	30.1	0.7	52.1*	0.5	1
Cc1ccc2c(c1)N(CCCC(=O)NCC1COc3ccccc3O1)C(=O)CO2 (stereo not given)	37.9	0.6	39.3	0.6	1.4
COc1nc2ccc(C)cc2cc1-c1noc(-c2cccnc2)n1	30.3	0.7	1.2	1	1
COc1nnc(-c2ccc(N3CCOCC3)c(NC(C)=O)c2)c2ccccc12	35.5	0.6	-0.8	1	1.5
Cc1nn(C)c(C)c1S(=O)(=O)N1CCC(C(=O)NCC2COc3ccccc3O2)CC1 (stereo not given)	-57.6	1.6	11.5	0.9	1.3
O=C(CN1C(=O)CCSc2ccccc21)Nc1cccc(F)c1	66.7*	0.3	78.4*	0.2	0.9
CCc1ccc2c(c1)C(c1ccc([N+](=O)[O-])cc1)=NNC(c1ccc(F)cc1)=N2	-1.8	1	-17.3	1.2	0.9
SMILES	CYP2C9 inh	CYP2C9 act	CYP2C19 inh	CYP2C19 activ	PLAP act
O=C(CSc1nnc2c(Cl)cc(Cl)cn12)N1CCOCC1	-8.0	1.1	-26.5	1.3	0.9
CCOc1cc(C)c(Cl)cc1S(=O)(=O)N(CC)CC	-99.6	2*	52.6*	0.5	1.1
CCCC(=O)NNc1cc(=O)c2c(=O)n(C)c(=O)n(C)c2[nH]1	-9.3	1.1	-11.6	1.1	0.8
COC(=O)c1sc(S(=O)(=O)N2CCCCC2C(=O)O)c(C(=O)OC)c1C (stereo not given)	-14.2	1.1	-12.5	1.1	1.1
Cc1cnn(-c2ccc3nnc(-c4ccc(Cl)cc4)n3n2)c1	27.9	0.7	19.3	0.8	0.9
O=C(COC(=O)c1cccc(S(=O)(=O)N2CCc3ccccc32)c1)NC1CCS(=O)(=O)C1 (stereo not given)	30.8	0.7	41.6	0.6	1.6
O=C(c1ccc(F)cc1)N1CCCCC(Sc2nnnn2-c2ccccc2)C1=O (stereo not given)	73.8*	0.3	72.7*	0.3	1.4
Cn1c(C(=O)NCc2ccc3c(c2)OCO3)cc2sccc21	74.9*	0.3	79.5*	0.2	0.7
O=C(CSc1ncnc2nc[nH]c12)NCCc1ccccc1	-2.6	1	6.2	0.9	0.9
CCCCCc1c(C)nc(Nc2nc(C)c3cc(OC)ccc3n2)[nH]c1=O	48.3	0.5	43.5	0.6	2*
Cc1ccc(-c2noc(C3CCCN(C(=O)c4c(F)cccc4F)C3)n2)cc1 (stereo not given)	90.8*	0.1	77.8*	0.2	1.8
Cc1cc(C)nc(NC(=O)NS(=O)(=O)N2CCCCCC2)n1	-11.6	1.1	-7.2	1.1	1.1
C/C(=C(\C#N)C(=O)NC1CCCCC1)N(C)C	0.0	1	21.8	0.8	1.2
Cc1cc(C)c(C)c(OCC(=O)N2CCOCC2)c1	-80.2	1.8	67.0*	0.3	1.4
COc1ccc2oc3ccc(OC)cc3c(=O)c2c1	-29.9	1.3	2.4	1	0.9
Cc1[nH]n(C(N)=S)c(=O)c1C(c1ccccc1)C(C#N)C#N (stereo not given)	14.6	0.9	5.4	0.9	1.4
CCN(CC)CCCNC(=O)c1sc2nc(-c3ccc(F)cc3)cn2c1C	-4.2	1	-5.7	1.1	1.5
O=C(CSc1nnc2sc3ccccc3n12)NCc1ccco1	-186.2	2.9*	22.2	0.8	1.1
COc1ccc(N2CCN(C(=O)c3cn(C4CCCC4)c(=O)c4c3c3ccccc3n4C)CC2)cc1	90.0*	0.1	76.8*	0.2	1.6
Cc1cc(=O)n2[nH]c(COc3ccccc3)nc2n1	21.6	0.8	0.6	1	1
Cc1cc(C)n2nc(C(=O)Nc3ccc4c(c3)OCO4)nc2n1	3.7	1	6.9	0.9	0.9
CCOC(=O)N1CCC(N2C(=O)c3ccccc3C2Nc2ccc(Cl)cn2)CC1 (stereo not given)	57.6*	0.4	58.5*	0.4	1.5
Cc1ccc(SC(C)C(=O)Nc2cccnc2)cc1 (stereo not given)	7.8	0.9	39.1	0.6	1.2
CCc1nc2ccccc2c(C(=O)O)c1C	38.9	0.6	48.2	0.5	1
CC1=C(C(=O)N2CCCCCC2)C2(CCC(C)CC2)OC1=O (stereo not given)	7.0	0.9	42.3	0.6	1.1
Cc1cc(=O)[nH]c2n[nH]c(-c3ccccc3)c12	-14.7	1.1	78.2*	0.2	1.1
CCOC(=O)c1c(C)[nH]c2cc(Br)c(O)cc12	68.4*	0.3	68.2*	0.3	0.9
